High-throughput results (PubChem)
tim23-1 inh – growth inhibitors of tim23-1 mutant yeast. 1.3% of 330,000 active. S. cerevisiae tim23-1 growth, BacTiter-Glo luminescence, 24 h. inhibition, % at 20 µM;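 active means growth inhibition of the mutant yeast at or above 50%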;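 further: temperature-sensitive mutant grown at 25 °C; plate controls were DMSO-treated mutant yeast for no effect and medium wells lacking yeast for full effect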
SKKanGAS inh – blocks kanamycin growth of S. pyogenes SKKanGAS strain | AID 1662 | 1.3% of 300,000 active | inhibition, % at 7.5 µM | BacTiter-Glo, 6 h;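 active means mean replicate score, as percent of positive control median, at least 50; inconclusive means mean below 50 but one replicate at or above 50; inactive means mean and every replicate below 50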;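 further: strain carries kanamycin resistance gene driven by streptokinase promoter and grows in 40 µg/ml kanamycin; loss of luminescence reflects streptokinase promoter inhibition or plain growth inhibition; 0% = median of DMSO wells and 100% = positive control at its reference dose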
V-ATPase pHluor – yeast V-ATPase proton transport regulation by pHLuorin; S. cerevisiae, pHLuorin cytosolic pH fluorescence; response, % at 10 µM; 0.37% of 350,000 active; in the data active means response mostly above about 7.3%, no sharp cut-off; inactive means mostly below about 5.4%; further: actives read high
PfHsp90 set2 – inhibits growth of yeast expressing Plasmodium falciparum Hsp90; 0.32% of 310,000 active; inhibition, % at 9.4 µM; S. cerevisiae expressing PfHsp90, BacTiter-Glo ATP, 48 h; yeast lacking PDR1 and PDR3 efflux regulators;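 active means every replicate shows inhibition above about 80%, whatever the replicate mean, limit read from the data; inconclusive means mean inhibition reaches the set limit but some replicate falls short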;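 further: 0% = DMSO neutral controls and 100% = 20 µM radicicol positive controls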
TIM10 inh – growth inhibitors of TIM10 yeast strain; S. cerevisiae TIM10 strain growth, BacTiter-Glo luminescence, 24 h; 1.4% of 330,000 active; AID 463195; inhibition, % at 10 µM;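 active means inhibition of 40% or more at the single tested concentration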;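 further: wild-type TIM10 isogenic control strain grown at permissive 25 °C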
tim10-1 inh – inhibits growth of tim10-1 mutant yeast | S. cerevisiae tim10-1 ts strain growth, BacTiter-Glo, 24 h | inhibition, % at 20 µM | 2.2% of 330,000 active | AID 463190;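 active means inhibition of at least 40%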;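 further: mutant grown at 25 °C; 0% = DMSO wells with yeast and 100% = wells holding no yeast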
tim10-1 conf – tim10-1 yeast growth inhibition, confirmed; shares compounds with tim10-1 inh; S. cerevisiae tim10-1 ts strain growth, BacTiter-Glo, 24 h; inhibition, % at 20 µM; 56% of 7,400 active; AID 463213;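 active means inhibition of yeast growth at or above a set limit in either of two repeat tests at 20 µM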;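 further: tim10-1 mutant grown at permissive 25 °C to find synthetic lethal compounds; 0% = DMSO yeast wells and 100% = medium wells without yeast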
Active calls of the source: *; ? = inconclusive; . = no result given. The list is not random: actives were taken first. Their share in the collection is about 4.6%.

SMILES	tim23-1 inh	SKKanGAS inh	V-ATPase pHluor	PfHsp90 set2	TIM10 inh	tim10-1 inh	tim10-1 conf
Cc1cc(Nc2ccccc2Cl)nc(-c2ccccc2O)n1	32	0	0	-20	21	53*	41*
Cc1cccc(NC(=O)CSc2nc3ccccc3c3nc(CCc4c(C)n[nH]c4C)nn23)c1	11	22	-2	.	10	41*	14
COc1ccc(NCc2nc3ccccc3n2CCOc2ccc(C)cc2)cc1	49	12	-80	5	17	50*	29
CCOC(=O)[C@H]1[C@H]2COc3ccc(C)cc3[C@@H]2N2C(=O)c3cc(Cl)ccc3NC(=O)[C@@]12C	34	.	3	-26	23	40*	17
O=S(=O)(NCCSCc1ccc(Cl)cc1Cl)c1ccc2c(c1)OCCO2	28	-10	-3	-26	19	45*	34*
Oc1c(CN2CCN(c3ccccn3)CC2)cc(Cl)c2cccnc12	46	108*	3	-9	25	52*	19
O=C(NCc1ccccc1)c1cc2ccccc2oc1=O	9	-2	-1	-4	5	-1	.
O=C(NNc1nc2ccccc2s1)c1ccccc1F	26	-8	-5	-6	38	47*	28
Cn1cccc1C(=O)NC(=O)COC(=O)c1ccc(S(C)(=O)=O)c([N+](=O)[O-])c1	40	.	2	-5	35	41*	33*
O=C(NNC(=S)NC(=O)c1cccs1)c1ccc(O)cc1	2	.	0	-18	4	-29	.
O=S(=O)(NCCSc1ccc(Cl)cc1)c1ccc2c(c1)OCCO2	30	2	-2	-11	24	56*	49*
Cc1ccc2c(c1)C(=O)C(=O)N2CCOc1ccccc1	43	1	-5	-4	12	13	.
Cc1ccccc1OCCC(=O)Nc1ccc(S(=O)(=O)N2CCCC2)cc1	.	.	-2	.	.	.	.
Cc1ccc(S(=O)(=O)N2CN(Cc3ccco3)c3nc4ccccc4nc32)cc1	29	43	2	-8	24	22	.
Oc1cccc2ccc(/C=C/c3cccs3)nc12	41	120*	2	-139	19	41*	18
CCOc1ccc(N2C=Nc3ccc(OCC)cc3C2)cc1	33	-7	7	26	-1	42*	25
Cc1ccc(S(=O)(=O)N2CCN(S(=O)(=O)c3ccccc3Br)C2=O)cc1	30	.	6	-1	-14	4	.
Cc1ccc(/C=N/N2CCN(Cc3ccc(Cl)cc3)CC2)o1	9	-15	3	13	9	8	.
Cc1c(OCC(=O)NCCCN2CCOCC2)ccc2c3c(c(=O)oc12)CCCC3	9	-1	6	-4	25	46*	26
COc1cc(/C=C/c2ccc3cccc(O)c3n2)c(Br)cc1O	48	94*	5	-78	37	47*	46*
CCC[C@H]1CN(Cc2cccnc2)C(=O)[C@@H]1CC(=O)Nc1ccc(Br)cc1	.	.	0	.	.	.	.
CC(C)OCCCn1c(-c2ccc(Br)cc2)c[nH]c1=S	-5	-1	3	-11	39	43*	10
C=C[C@@](C)(O)CC[C@@H]1[C@@]2(C)CCCC(C)(C)[C@@H]2CC[C@@]1(C)O	32	1	4	-21	17	42*	13
Cc1ccc(C2(C)NC(=O)N(CC(=O)N3CCN(C(=O)c4cccs4)CC3)C2=O)cc1 (stereo not drawn)	-7	.	-1	-17	-1	-2	.
COC(=O)CS(=O)(=O)c1nnc([C@H](Cc2ccccc2)NC(=O)OC(C)(C)C)o1	23	-2	0	-33	18	44*	38*
SMILES	tim23-1 inh	SKKanGAS inh	V-ATPase pHluor	PfHsp90 set2	TIM10 inh	tim10-1 inh	tim10-1 conf
S=c1[nH]nc(CSCc2ccccc2Cl)n1-c1ccccc1	23	-5	-3	26	15	46*	37*
CCOC(=O)N1CCN(C(=O)c2ccc(CSc3ccc(Cl)cc3)cc2)CC1	38	1	2	30	34	45*	45*
COc1ccc(C)cc1NC(=O)c1cc(S(=O)(=O)N2CCC3(CC2)OCCO3)ccc1F	45	-2	-1	-15	20	46*	19
O=C1CN(S(=O)(=O)c2ccc([N+](=O)[O-])cc2)CC(=O)N1	-1	6	3	8	3	-9	.
CCCOc1ccc(N2C(=O)CC(SCCN)C2=O)cc1 (stereo not drawn)	9	9	-2	-20	6	42*	24
COC(=O)c1sc(-c2ccccc2)cc1NC(=O)C1CC1	22	16	-3	0	21	20	.
S=C(Nc1ccc(Cl)cc1)N(CCCN1CCOCC1)Cc1cccs1	17	0	1	-3	-15	41*	8
Cc1nn(Cc2ccc(C(=O)N/N=C/c3ccncc3)o2)c(C)c1Cl	-8	2	-2	14	-3	-12	.
N/C(=N\N=C/c1ccc(Br)cc1)N/N=C\c1ccc(Br)cc1	-10	?	3	-2	32	-15	.
CCCCCCCCCCCCC/C=C/[C@@H](O)[C@@H](N)CO	35	94*	2	21	22	44*	1
CC(C)c1ccc(/C=C/C(=O)CCC(=O)O)cc1	33	-7	0	-36	7	41*	24
O=C1C=CCC(/C=C/c2ccccc2)O1 (stereo not drawn)	40	3	.	.	35	55*	27
O=[N+]([O-])c1ccc2cn(-c3ccccc3)nc2c1	25	4	-3	-12	7	33	.
CC(C)N1CC2(CC(c3ccc(Cl)cc3Cl)=NO2)CN1C(=O)c1ccc(C(C)(C)C)cc1 (stereo not drawn)	.	.	0	.	.	.	.
Brc1ccc(-c2csc3ncnc(-n4nnc5ccccc54)c23)cc1	49	6	1	-11	14	45*	32*
C#CCOCCOCCOCCNc1nc(N2CCN(C(=O)[C@H](CCC(=O)O)n3cc(C(N)[C@H](C)CC)nn3)CC2)nc(N2CCN(C(=O)[C@H](CCC(=O)O)n3cc(C(N)[C@H](C)CC)nn3)CC2)n1 (stereo partly drawn)	-2	-2	-3	-34	6	0	.
CCNC(=O)N(C)C[C@H]1N[C@@](CC)(C(=O)OC)[C@H]2C(=O)N(C)C(=O)[C@@H]12	0	.	2	19	10	5	.
CC1(C)Cc2c(ccc3ccccc23)/C(=C/C(=O)N2CCCCC2)N1	47	4	-6	3	30	45*	32*
O=C(NNC(=S)Nc1ccc(F)cc1)c1ccccc1OC(F)F	8	-4	-3	-20	7	23	.
COC(=O)Cc1cc(=O)[nH]c(Nc2nc3ccccc3o2)n1	3	14	1	5	-1	9	.
O=C(CCl)Nc1c(C(=O)Nc2ccc3c(c2)OCCO3)oc2ccccc12	48	4	4	-2	39	42*	21
